In the library only some 2.4% were active in any assay of this set; here they are far more common.
POLH inh: inhibitors of human DNA polymerase eta | Q9Y253 | recombinant Pol eta, fluorescent DNA replication assay | Potency, µM (top dose mostly 114 µM), hits mostly inhibitors | actives 1.2% (n = 390,000) | AID 588591
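Fluorescent replication assay: 50 nM final substrate added after a 15 min room-temperature compound preincubation with 10 nM enzyme. Signal taken at 0 min and again at 10 min.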
Pol kappa inh: blocks human DNA polymerase kappa activity | Potency, µM (series often up to 107 µM), hits mostly inhibitors | actives 0.53% (n = 400,000) | purified Pol kappa, fluorescent DNA synthesis assay, 10 min | Q9UBT6
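10 nM Pol kappa preincubated 15 min at room temperature with compounds, then reaction started with substrate at 50 nM final. Fluorescence read kinetically at 0 and 10 min; buffer-only wells served as negative control.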
KAT2A inh: inhibitors of human GCN5L2 histone acetyltransferase | GCN5L2 HAT assay, ThioGlo1 CoA-SH fluorescence | Potency, µM (titrated, usually from 58.9 µM), hits mostly inhibitors | actives 0.21% (n = 390,000)
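ThioGlo1-coupled HAT assay: 20nM GCN5L2, 70uM acetyl-CoA, 75uM H3(1-25) peptide, pH 7.5. Fluorescence read at 340/540nm at start and after 20 min at room temperature.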
POLI inh: blocks human DNA polymerase iota activity; actives 1% (n = 390,000); Q9UNA4; Pol iota fluorescent replication assay, 10 min; Potency, µM (highest dose often 115 µM), usual class: inhibitors
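Fluorescent replication assay read twice, at 0 min and 10 min after adding 50 nM (final) substrate. Enzyme (10 nM) and compounds were first incubated 15 min at room temperature; enzyme-free buffer wells were negative controls.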
Pol beta inh: inhibitors of human DNA polymerase beta | actives 1.3% (n = 340,000) | Pol beta primer extension/strand displacement, fluorescence kinetic | Potency, µM (series often up to 114 µM), usual class: inhibitors | P06746
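Values derive from four-parameter Hill fits of normalized kinetic data: reads at 0 and 10 min following addition of 50 nM substrate to 10 nM Pol beta preincubated 15 min with compound.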
GLS inh: glutaminase GLS (human) inhibition; GLS enzymatic activity, qHTS titration; Potency, µM (doses to about 45.5 µM), usual class: inhibitors; actives 0.21% (n = 410,000); AID 624170
Target sequence (O94925 whole entry, looked up): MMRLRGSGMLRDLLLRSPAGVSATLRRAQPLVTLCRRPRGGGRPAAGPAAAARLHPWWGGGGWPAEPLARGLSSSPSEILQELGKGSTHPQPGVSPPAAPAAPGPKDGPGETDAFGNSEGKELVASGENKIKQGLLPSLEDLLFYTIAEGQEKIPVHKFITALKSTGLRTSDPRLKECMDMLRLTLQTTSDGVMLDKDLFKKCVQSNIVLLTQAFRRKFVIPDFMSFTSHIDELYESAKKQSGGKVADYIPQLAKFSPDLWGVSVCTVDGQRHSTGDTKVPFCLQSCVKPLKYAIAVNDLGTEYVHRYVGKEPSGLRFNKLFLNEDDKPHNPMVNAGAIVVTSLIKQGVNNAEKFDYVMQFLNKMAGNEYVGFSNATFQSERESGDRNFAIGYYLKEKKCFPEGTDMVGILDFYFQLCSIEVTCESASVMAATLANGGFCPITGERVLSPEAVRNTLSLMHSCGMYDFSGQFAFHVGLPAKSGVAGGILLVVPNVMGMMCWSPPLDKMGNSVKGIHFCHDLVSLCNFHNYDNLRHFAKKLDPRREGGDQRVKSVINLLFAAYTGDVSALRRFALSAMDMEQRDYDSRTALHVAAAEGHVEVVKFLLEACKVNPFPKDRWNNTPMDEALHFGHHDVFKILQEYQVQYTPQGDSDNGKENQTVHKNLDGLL
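Human kidney-isoform GLS in 45 mM KH2PO4 pH 8.2, 0.02% Tween-20, with compound, started with 1mM L-Glutamine (added stock). Glutamate oxidase/HRP/Amplex red coupled fluorescence read at start and after 30 min at RT.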
Of the large screens only hits and unclear results are named; the others gave an inactive call. Calls follow the shape of the dose curve; as a rule, active = well fitted inhibition curve with a large enough effect; inconclusive = small, poorly fitted or top-dose-only effect, or another doubt; inactive = no such curve, though single readings can be large or run the other way.

Brc1cccc[n+]1CCCCCC[n+]1ccccc1Br	none (no result: POLH inh, KAT2A inh, Pol beta inh, GLS inh)
COc1ccccc1N1CSC2=C(C#N)C(c3ccc(SC)cc3)CC(=O)N2C1 (stereo unspecified)	POLH inh 44.7µM, Pol kappa inh inconclusive, KAT2A inh inconclusive, POLI inh inconclusive, Pol beta inh 25.1µM
COc1ccc(NS(=O)(=O)c2cccc(C(=O)N/N=C(\C)c3cccnc3)c2)cc1	none (no result: Pol beta inh)
CCOC(=O)c1[nH]c2ccc(OC)cc2c1NS(=O)(=O)c1ccc(Cl)s1	GLS inh 7.08µM
O=C(O)C1CCN(C(=O)Cc2ccccc2)CC1	none
CC(=O)C1=C(c2ccccc2)NC(=S)NC1c1ccc(O)c(O)c1 (stereo unspecified)	POLH inh inconclusive, POLI inh 18µM, Pol beta inh 4µM, GLS inh 8.9µM
CC(C)c1ccc(NC(=O)C(NS(=O)(=O)c2ccc3c(c2)CCC(=O)N3)c2ccccc2)cc1 (stereo unspecified)	none
COc1ccc(Nc2nn3c(=O)c4cc5c(cc4nc3s2)OCO5)c(OC)c1	POLH inh inconclusive, Pol beta inh 3.55µM
COc1cc2c(cc1OC)-c1cc3ccc4c(c3c[n+]1CC2)OCO4	POLH inh inconclusive, POLI inh 14µM, Pol beta inh 40µM
CN(C)CCNC(=O)c1ccc2c(c1)NC(=O)C(CS(=O)(=O)Cc1cccc(Br)c1)N2 (stereo unspecified)	none
CC(O)CNc1nc2c(c(=O)n(Cc3ccccc3)c(=O)n2C)n1C (stereo unspecified)	none
Cc1ccc(S(=O)(=O)Nc2nc3n(n2)C(c2ccc(Cl)cc2)C=C(c2ccccc2)N3)cc1 (stereo unspecified)	POLH inh 89µM
Cc1ccc(-c2csc3ncnc(OCC(=O)NC(=O)NCc4ccco4)c23)cc1	POLH inh 79µM, POLI inh inconclusive, Pol beta inh 40µM
CCCCC(Sc1ccc2nnc(-c3ccccn3)n2n1)C(=O)O (stereo unspecified)	none (no result: POLH inh, KAT2A inh, Pol beta inh, GLS inh)
CCOC(=O)N1CCN(C(=O)c2ccc3c(c2)NC(=O)/C(=C\c2ccc(OC)c(OC)c2)S3)CC1	Pol kappa inh 25µM, POLI inh 18µM
Cc1cc[n+](CCC2CCCCC2)c2ccccc12	none (no result: POLH inh, KAT2A inh, Pol beta inh, GLS inh)
COc1ccc(NC(=O)NNC(=O)COc2ccc([N+](=O)[O-])c(C)c2)cc1OC	Pol beta inh 50µM
COc1cc(NC(=O)NCCn2nnc3cc(S(=O)(=O)N(C)C)ccc32)cc(OC)c1	none
COc1cccc(N2C(=O)C(c3ccccc3)=C(c3nc4ccccc4s3)C2NC(C)=O)c1 (stereo unspecified)	Pol beta inh 89.1µM
COc1cccc(=O)c2c(C)n(-c3ccc(C(=O)O)cc3)c(C)c12	POLH inh 13µM, Pol kappa inh 50µM, POLI inh 16µM, Pol beta inh 16µM
Nc1ccc(/C=C/c2ccc(N)cc2S(=O)(=O)O)c(S(=O)(=O)O)c1	Pol kappa inh 3.16µM, KAT2A inh 12.6µM, GLS inh 11.2µM (no result: POLH inh, POLI inh, Pol beta inh)
Fc1ccc(C(NCCc2ccccc2)c2nnc(-c3ccccc3Cl)o2)cc1 (stereo unspecified)	Pol beta inh inconclusive
Cc1ccc(-c2cc(C(=O)N3CCN(c4ccc(F)cc4)CC3)c3ccccc3n2)o1	POLH inh inconclusive, POLI inh 35.5µM, Pol beta inh 28.2µM
CN1C/C(=C/c2ccccc2[N+](=O)[O-])C(=O)/C(=C\c2ccccc2[N+](=O)[O-])C1	POLH inh inconclusive, Pol kappa inh inconclusive, POLI inh 89µM (no result: KAT2A inh, Pol beta inh)
O=C(CSc1nc2ccccc2c(=O)n1-c1ccccc1)N1CCC1	none
CCOC(=O)Cc1cc(C(=O)Nc2ccc(Br)cc2)sc1-c1ccc(C)cc1	none
Cc1cccc(NC(=O)c2cc([N+](=O)[O-])ccc2N2CCOCC2)c1C	none (no result: Pol kappa inh, KAT2A inh, POLI inh, Pol beta inh)
COc1ccc(NC(=O)CN(c2ccccc2)S(=O)(=O)N(C)C)cc1OC	POLH inh 45µM, Pol kappa inh inconclusive, POLI inh 14µM, Pol beta inh 40µM
COc1cccc(C2c3[nH]c4ccccc4c3C[C@H]3C(=O)N(C4CC4)CC(=O)N23)c1 (stereo partly specified)	POLH inh inconclusive, POLI inh 31.6µM
CCc1ccc(C(=O)C[N+]2(C)CCOCC2)cc1	none (no result: POLH inh, KAT2A inh, Pol beta inh, GLS inh)
O=C(O)C1C2C=CC(C2)C1C(=O)N1CCc2ccccc21 (stereo unspecified)	none
Cc1cc(Br)cc2c1NC(=O)C2(c1c(C)n(C)n(-c2ccccc2)c1=O)c1c(C)n(C)n(-c2ccccc2)c1=O	none
CN1C(=O)C(C)(C)c2cc(S(=O)(=O)N3CCN(c4cccc(Cl)c4)CC3)ccc21	POLI inh inconclusive, Pol beta inh 14.1µM
CCN(C(=O)c1nn(-c2ccc(OC)c(Cl)c2)c(=O)c2c1c1ccccc1n2C)c1cccc(C(F)(F)F)c1	none
COc1cccc(NC(=O)c2oc3ccccc3c2NC(=O)COc2ccccc2C)c1	none
COc1ccc(CCNC(=O)c2ccc3nc(-c4ccco4)c(-c4ccco4)nc3c2)cc1OC	POLH inh 79µM, Pol kappa inh 45µM, KAT2A inh inconclusive, POLI inh 13µM, Pol beta inh 35µM
O=C(CS)Nc1ccccc1	none (no result: POLH inh, Pol kappa inh, KAT2A inh, POLI inh, Pol beta inh)
CC(Sc1nnc(-c2cccs2)n1-c1ccccc1)C(=O)NCc1ccco1 (stereo unspecified)	POLH inh inconclusive
Cc1ccc(-c2cc(C(=O)N3CCN(c4ccc(O)cc4)CC3)c3ccccc3n2)cc1	POLI inh inconclusive (no result: Pol beta inh)
COc1cc(NC(=O)CC(C)S(=O)(=O)c2cc3c4c(c2)CCN4C(=O)CC3)cc(OC)c1 (stereo unspecified)	none
Cc1ccc2nc(-c3ccc(-c4ccccn4)s3)cn2c1	POLI inh inconclusive, Pol beta inh 39.8µM
CC[n+]1c(/C=C/C=C2/N(C)c3ccccc3C2(C)C)sc2ccccc21	Pol kappa inh 26.7µM, KAT2A inh 28.2µM (no result: POLH inh, POLI inh, Pol beta inh, GLS inh)
Cc1cc2c(cc1C)N[C@]1(C[C@H]3CCC(=O)N4CC[C@@H](C1)[C@@H]34)C(=Nc1ccccc1C)N2	none (no result: POLH inh, KAT2A inh, Pol beta inh, GLS inh)
COc1cc(/C=N/NC(=O)c2ccc3c(c2)OCCO3)c(Br)c(Br)c1O	POLH inh inconclusive, Pol kappa inh 89µM, POLI inh inconclusive, Pol beta inh inconclusive
Cc1cc(C)c2c(=O)n(CC(=O)N3CCC(N4CCCCC4)CC3)sc2n1	KAT2A inh 32µM
CC1CCN(S(=O)(=O)c2ccc3c(ccc(=O)n3CC(=O)Nc3cccc(F)c3)c2)CC1	none
CCOC(=O)CNS(=O)(=O)c1cc(-c2nnc(Nc3cccc(O)c3)c3ccccc23)ccc1C	Pol kappa inh inconclusive, POLI inh 89µM
COc1cc([N+](=O)[O-])ccc1-c1ccc(/C=N/NC(N)=O)o1	POLI inh 89µM, Pol beta inh inconclusive
CCCNc1nc(Nc2ccc([N+](=O)[O-])cc2)nc(N2CCOCC2)n1	none (no result: POLH inh, KAT2A inh, Pol beta inh, GLS inh)
O=C(O)c1cc(-c2ccc(C(F)(F)F)cc2)nc2n[nH]c(-c3ccccc3)c12	POLI inh inconclusive, Pol beta inh inconclusive
COc1cc(-n2nnnc2SC)c(OC)cc1Cl	none
COCCn1c(C)cc(C(=O)COC(=O)c2ccc([N+](=O)[O-])o2)c1C	POLH inh 79µM, POLI inh inconclusive, Pol beta inh inconclusive
